# Most compounds without a hit are left out; they make up all but 4% or so of the library.
# GDH-TPI inh: GDH-TPI coupled enzyme inhibition counter-screen; hit rate 1.2% among 360,000; inhibition, % at 4.8 µM; AID 588335; GDH-TPI coupled enzyme counterscreen, NADH absorbance; in the data active = inhibition above about 30%;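 note: 0% = DMSO wells and 100% = wells lacking the enzyme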
# Mtb bLac sens: beta-lactam sensitization of Mtb H37Rv; M. tuberculosis H37Rv growth with meropenem, percent inhibition; inhibition, % at 25 µM; hit rate 0.27% among 330,000; AID 434955; call rule not given here;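 note: growth measured after seven days incubation then overnight dye step; 0% = bacteria only wells and 100% = bacteria with antibiotic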
# Rv3671c protease: inhibits the M. tuberculosis serine protease Rv3671c; P9WHR9; AID 2606; inhibition, % at 5.96 µM; hit rate 0.048% among 320,000; in the data active = inhibition above about 38%;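 note: extracellular domain of Rv3671c used as enzyme; 0% = enzyme with DMSO and 100% = no enzyme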
# RecA intein inh: blocks M. tuberculosis RecA intein splicing; P9WHJ3; cell-free RecA intein splicing, fluorescence; inhibition, % (concentration not given with the values); hit rate 0.75% among 290,000; in the data active = inhibition above about 30%;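 note: 0% = vehicle wells and 100% = reference inhibitor control wells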
# Mtb UGM inh: blocks M. tuberculosis UGM enzyme; P9WIQ1; purified UGM, fluorescence polarization probe displacement; inhibition, % at 10 µM; hit rate 0.06% among 320,000; AID 504406; in the data active = inhibition above about 10%, passing the limit was not always enough
# FBA Mtb inh: Mtb fructose-bisphosphate aldolase inhibition. purified M. tuberculosis FBA, fluorescence read-out. inhibition, % at 1 µM. hit rate 2.3% among 360,000; in the data active = inhibition above about 27%;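 note: 0% = vehicle and 100% = reference inhibitor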
# Target sequence (P9WQA3 whole entry, looked up): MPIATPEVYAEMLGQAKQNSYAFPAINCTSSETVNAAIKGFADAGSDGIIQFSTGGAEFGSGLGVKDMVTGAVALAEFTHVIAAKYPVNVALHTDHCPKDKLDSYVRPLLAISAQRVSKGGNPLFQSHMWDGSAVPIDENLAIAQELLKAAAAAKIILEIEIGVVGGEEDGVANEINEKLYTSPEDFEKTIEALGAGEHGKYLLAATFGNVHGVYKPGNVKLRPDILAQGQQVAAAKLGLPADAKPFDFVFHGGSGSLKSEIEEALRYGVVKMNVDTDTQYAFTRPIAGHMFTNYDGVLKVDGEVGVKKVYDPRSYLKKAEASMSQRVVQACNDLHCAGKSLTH
# Numbers without * were called inactive; i = inactive; x = no result shown; + = active, no number.
SMILES,GDH-TPI inh,Mtb bLac sens,Rv3671c protease,RecA intein inh,Mtb UGM inh,FBA Mtb inh
Cc1cc(NC(=O)C(C)Oc2ccccc2)no1 (stereo unspecified),2,-3,1,-3,-1,1
CCCc1[nH]nc2c1C(c1ccc(OC(=O)N3CCOCC3)c(OC)c1)C(C#N)=C(N)O2 (stereo unspecified),-5,3,8,42*,-1,-3
COc1ccc(S(=O)(=O)N2CCOc3ccccc32)cc1,-3,-3,-5,3,-4,154*
Cc1c(C)c2ccc(OCC(=O)Nc3ccccn3)cc2oc1=O,1,-5,6,-1,0,4
COc1ccc2cc(C(=O)NCCc3ccccc3)[nH]c2c1,16,-1,x,-2,2,7
Cc1ccccc1NC(=S)N/N=C/c1ccc(O)cc1O,56*,-1,28,7,-1,2
Cc1ccc(C2CC(c3ccccc3)=NN2c2ccc(S(N)(=O)=O)cc2)cc1 (stereo unspecified),-2,x,x,x,x,+
Cc1c(C)c2ccc(OCC(=O)Nc3nccs3)cc2oc1=O,17,0,-6,1,-1,65*
COc1ccc(-c2csc(N(CCCN(C)C)C(=O)c3ccc(OC)c(OC)c3)n2)cc1,1,x,x,x,x,-2
CN(Cc1ccccc1)C1(CNC(=O)CCC(F)(F)F)Cc2ccccc2C1,-5,-4,-3,1,2,-2
CCC1(C)Cc2nc(Cl)c(C#N)cc2CO1 (stereo unspecified),1,0,-7,0,2,3
CC[N+](C)(C)CC/C=C1/c2ccccc2Sc2ccc(Cl)cc21,5,-12,-1,14,-1,1
COc1ccc(C(CC(=O)c2ccc(O)cc2)S(=O)(=O)c2ccc(C)cc2)cc1 (stereo unspecified),34*,15,-12,x,2,-1
COc1cccc(C(=O)NCC(=O)N/N=C/c2ccc3c(c2)OCO3)c1,6,2,-2,-4,2,-1
O=C(O)c1cccc(N2C(=O)c3ccc4c5c(ccc(c35)C2=O)C(=O)N(c2cccc(C(=O)O)c2)C4=O)c1,38*,-7,-9,-6,3,-3
CN(C)S(=O)(=O)c1ccc(-c2csc(N/N=C/c3ccco3)n2)cc1,33*,1,2,0,1,-3
Cc1cccc(C(C)C)c1NC(=O)c1cc2ccccc2o1,3,27,-4,3,0,-1
CC(C)CCn1c(N)c(C(=O)NCc2cccs2)c2nc3ccccc3nc21,-4,3,-3,88*,-2,2
Cc1ccc(C(=O)c2cc(C)sc2N)cc1,4,10,1,0,4,-3
O=S(=O)(Nc1ncccn1)c1ccc(Nc2ncnc3ccccc23)cc1,49*,20,2,-6,-1,-1
O=C(c1ccco1)c1coc2c1cc(O)c1ccccc12,10,0,-17,45*,-2,3
Cn1ccc2c(/C=C/c3ccc(F)cc3)cc3c(c21)C1CCC3O1 (stereo unspecified),x,x,x,x,x,140*
CCc1nccn1CCC(=O)NC1CCCc2c1cnn2-c1ccc(F)cc1F (stereo unspecified),6,-3,4,-1,-1,3
CCOC(=O)COc1cc(OCC(=O)OCC)c2c3c(c(=O)oc2c1)CCCC3,6,99,x,-4,0,160*
CCC12CCCN3CCC4(C(=C(C(=O)OC)C1)Nc1ccccc14)C32 (stereo unspecified),33*,x,x,2,x,4
SMILES,GDH-TPI inh,Mtb bLac sens,Rv3671c protease,RecA intein inh,Mtb UGM inh,FBA Mtb inh
CNc1ccc(/C=C(\CCC(=O)O)c2nc3ccccc3s2)cc1[N+](=O)[O-],35*,6,4,2,2,-8
CC(C)n1c(=O)c2ccccc2n1Cc1cn(Cc2ccccc2)nn1,x,x,x,x,x,115*
CCOC(=O)c1cc2c(=O)n3ccccc3nc2n(CCOC)c1=NC(=O)c1ccncc1,10,5,-12,-108,-2,186*
COc1cccc(Nc2cc(N3CCOCC3)c3nonc3c2[N+](=O)[O-])c1,2,-11,-1,3,-1,8
CN(C)/C=N/c1nc2nccc(-c3cccs3)n2n1,28,-4,1,-19,1,188*
CCC(=O)Nn1cnc2c(c1=O)C1(CCCCC1)Cc1ccccc1-2,-2,-3,-5,2,0,2
COc1cc(/C=N/NC(=O)c2cccc(NC(=O)c3ccccc3)c2)ccc1O,37*,-1,16,-2,-1,-5
COC(=O)c1sc(NC(=S)NNC(=O)c2c(Br)c(C)nn2C)c(C(=O)OC)c1C,53*,-6,9,5,1,-1
